# Shn3 inh set2 – reduces Shn3 3'UTR luciferase signal in osteoblasts; Clone20 osteoblast Shn3 3'UTR firefly luciferase, 24 h; inhibition, % at 12.5 µM; actives 0.52% (n = 360,000); AID 588674;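 active = mean inhibition of at least 75% with every replicate also reaching 75%; inconclusive = mean inhibition at least 75% but some replicate below; inactive = mean inhibition below 75%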
# EBV LMP1 NFkB – reduces LMP1-driven NF-kappaB luciferase signal. inhibition, % at 12.5 µM. AID 504558. actives 0.69% (n = 350,000). LMP1-induced NF-kappaB luciferase reporter cells, luminescence; in the data active = inhibition above about 41%; inconclusive = no clear call, values can overlap the other calls
# SRC2 inh – human SRC2 (NCOA2) inhibition; Q15596; inhibition, % at 9 µM; AID 651957; HEK293 GAL4-SRC2 luciferase reporter, luminescence; actives 0.17% (n = 370,000);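 active = inhibition above the mean inhibition of all tested compounds plus 3 SD, set per campaign, cut at about 52% in these data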
# NCOA1 inh – inhibits human SRC1 coactivator | AID 588354 | HEK293 GAL4-SRC1 luciferase reporter, luminescence | Q15788 | inhibition, % at 3.6 µM | actives 0.12% (n = 360,000);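 active = inhibition above the campaign mean plus 3 SD, with each screening campaign given its own cutoff, cut at about 60% in these data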
# LRH-1 inv ag – suppresses constitutive activity of human LRH-1; O00482; HEK293T StAR-luciferase reporter, LRH-1 transfected, 24 h; inhibition, % at 3.6 µM; actives 0.13% (n = 360,000); AID 602396;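 active = inhibition above the mean inhibition of all tested compounds plus 3 SD, cut at about 73% in these data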
# Target sequence (O00482 whole entry, looked up): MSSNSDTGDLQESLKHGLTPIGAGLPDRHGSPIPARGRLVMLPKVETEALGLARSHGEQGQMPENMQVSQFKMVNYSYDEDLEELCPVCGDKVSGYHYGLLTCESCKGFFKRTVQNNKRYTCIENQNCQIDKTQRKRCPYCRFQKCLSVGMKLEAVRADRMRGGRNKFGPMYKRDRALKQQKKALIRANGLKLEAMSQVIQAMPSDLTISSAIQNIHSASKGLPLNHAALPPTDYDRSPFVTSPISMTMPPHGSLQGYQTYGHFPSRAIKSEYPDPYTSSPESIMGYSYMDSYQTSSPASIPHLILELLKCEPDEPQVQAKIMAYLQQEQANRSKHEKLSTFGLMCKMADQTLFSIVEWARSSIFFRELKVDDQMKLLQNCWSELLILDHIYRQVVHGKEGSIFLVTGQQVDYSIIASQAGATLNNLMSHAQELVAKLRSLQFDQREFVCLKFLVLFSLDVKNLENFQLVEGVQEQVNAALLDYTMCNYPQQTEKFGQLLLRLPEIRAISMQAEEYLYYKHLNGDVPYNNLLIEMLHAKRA
# SRC3 inh – human NCOA3 inhibition; actives 0.17% (n = 360,000); HEK293 GAL4-SRC3 luciferase reporter, luminescence; inhibition, % at 3.6 µM;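 active = inhibition above a per-campaign cutoff, the mean of all compounds plus 3 SD, cut at about 60% in these data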;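 note: higher means less SRC3-driven luciferase light from the GAL4 reporter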
# Numbers stand for hits; - = inactive; ? = inconclusive; . = no result shown; ! = repeats disagree. An excerpt weighted towards active compounds, which were near 1.2% of everything screened.
SMILES,Shn3 inh set2,EBV LMP1 NFkB,SRC2 inh,NCOA1 inh,LRH-1 inv ag,SRC3 inh
CCN(CC)S(=O)(=O)c1cccc(C(=O)N/N=C/c2cc(OC)c(O)c(OC)c2)c1,-,-,-,-,-,-
Cc1ccc(OCC(O)Cn2c(=N)n(Cc3ccccc3)c3ccccc32)cc1 (stereo unspecified),81.3,-,-,-,-,-
O=C(C#Cc1ccccc1)c1cccc([N+](=O)[O-])c1,93,-,-,-,-,-
O=C(Nc1cccnc1)c1ccc(Cl)c(S(=O)(=O)N2CCCCC2)c1,-,-,-,-,-,-
COc1ccc2ccccc2c1/C=N/Nc1cccc(C(=O)O)c1,-,-,-,-,-,-
CC(=O)Nc1ccc(Nc2nc(-c3sc(NC(C)=O)nc3C)cs2)cc1,-,-,-,-,-,-
COC(=O)C1CCN(C(c2ccc(OC)c(OC)c2)c2sc3nc(C)nn3c2O)CC1 (stereo unspecified),-,-,-,-,-,-
CCOC1=C2[C@H](c3ccc(CC)cc3)N(S(=O)(=O)c3ccc(C)cc3)C[C@H]2C(C#N)(C#N)C(C#N)(C#N)C1,95,.,-,-,-,-
O=C(Nc1ccc([N+](=O)[O-])cc1)Nc1nc(-c2ccc(Cl)s2)cs1,?,54.7,-,-,-,-
CCOc1cccc(-c2c(C(=O)N/N=C(\C)c3ccncc3)nnn2-c2nonc2N)c1,-,-,-,-,-,-
CCN1CCCCC(NC(=O)COCc2ccccc2)C1=O (stereo unspecified),.,.,-,.,.,.
CCOC(=O)c1ccc(NC(=S)N2CCSC2c2ccc(OC)cc2)cc1 (stereo unspecified),-,67,-,-,-,-
C[C@H](O)[C@@H]1C(=O)N2CCc3c([nH]c4cccc(-c5ccccc5)c34)[C@@H]2C[C@@H]1N(C)C(=O)Nc1ccccc1,.,.,-,.,.,.
COc1ccccc1-c1cc(C(F)(F)F)nc(N2CCCCC2)n1,-,-,-,-,-,-
COC(=O)[C@]12C[C@H](CC(=O)NCCCCc3ccccc3)C(=O)N(CCC3=CCCCC3)C1=C[C@H](COCc1ccccc1)O[C@@H]2C,.,.,-,.,.,.
O=C(N/N=C/c1ccccc1O)c1cccc(C(F)(F)F)c1,92.8,-,-,-,-,-
Cc1ccccc1NC(=O)/C=C/c1ccc([N+](=O)[O-])s1,93,-,.,-,-,-
Cc1ccc2c(c1)c1ncnc(N3CCOCC3)c1n2C,-,-,-,-,-,-
CCc1ccc(-c2nc(CSCC(=O)NC3CC3)c(C)o2)cc1,-,-,56,-,-,-
O=[N+]([O-])c1c(Nc2cccc(O)c2)cc(Cl)c2nonc12,?,56,-,-,-,-
CC(=O)OC1CCC2C3CCC4OC(=O)CCC4C3CCC12C (stereo unspecified),-,-,-,-,-,-
O=C(NC1=N[C@@]2(C=C3CCCCC3n3c(=O)n(-c4ccccc4)c(=O)n32)[C@H](Cc2ccccc2)N1Cc1ccccc1)c1ccccc1 (stereo partly specified),.,.,-,.,.,.
O=C1CCC(C(=O)N2CCC(O)CC2)CN1CCc1ccc(Cl)cc1 (stereo unspecified),-,-,-,-,-,-
COc1ccc(-n2c(SCC(=O)NCCCSC)nnc2-c2ccncc2)cc1,.,.,-,.,.,.
COc1ccc(C(c2sc3nc(C)nn3c2O)N2CCC(C(N)=O)CC2)cc1OC (stereo unspecified),-,72,-,-,-,-
SMILES,Shn3 inh set2,EBV LMP1 NFkB,SRC2 inh,NCOA1 inh,LRH-1 inv ag,SRC3 inh
CCc1ccc(C2=NN(CCC(=O)NC(C)c3ccc4c(c3)OCCO4)C(=O)CC2)cc1 (stereo unspecified),-,-,-,-,-,-
COc1ccccc1-c1cc(C(F)(F)F)nc(S(=O)(=O)CCCC(=O)N2CCCCC2C)n1 (stereo unspecified),97,-,-,-,-,-
Cc1nc(Nc2nc3ccccc3o2)nc2c1CCC2,-,57,-,-,-,-
COc1ccc2c(c1)c1ccc3c(c1n2C)C(=O)C=CC3=O,96,-,-,-,-,-
CC(C)CCNC(=O)C(C)N(Cc1ccc(F)cc1)C(=O)c1ccc(CN2CCOCC2)o1 (stereo unspecified),-,-,-,-,-,-
N#CC1=C(c2ccccc2)/C(=C/c2ccccc2)OC1=O,95,-,-,-,-,-
CNc1ccccc1C(C)(C)c1cc(-c2cccc(Br)c2)no1,86,-,-,-,-,-
O=C1NC(=O)C2(CCc3ccccc32)N1 (stereo unspecified),-,-,-,-,-,-
CC(C)(C)CC(=O)Nc1nnc(C(F)(F)F)s1,-,-,-,-,-,-
COc1cccc(/C=N/Nc2ncnc(N)c2[N+](=O)[O-])c1OC,-,?,.,-,-,-
CCN1/C(=C/c2sc(-c3ccccc3C)c[n+]2C)Sc2ccccc21,90.2,-,-,-,90.0,79.7
CCOC1=C2[C@H](c3ccccc3Cl)N(S(=O)(=O)c3ccc(C)cc3)C[C@H]2C(C#N)(C#N)C(C#N)(C#N)C1,-,.,-,-,-,-
C=C1C(=O)C2=CC1CCC(=O)C1(C)CCC(OC(C)=O)C(C)(C)C1CC2O (stereo unspecified),84,?,-,-,-,64
COc1ccc(S(=O)(=O)N2CCOCC2)cc1NC(=O)CCNC(=O)c1ccc(Br)cc1,-,-,56.9,-,82.5,-
CCN(CC)c1ccc(/C=N/NC(=O)c2c(Cl)cnn2C)c(O)c1,-,51.8,-,-,-,75.8
COC(=O)[C@]12C=CCN1[C@@H](c1ccc(OC)c(OC)c1)c1c(c3ccccc3n1S(=O)(=O)c1ccc(C)cc1)C2,.,.,-,.,.,.
CCN(C(=O)CSc1nnc(-c2cccnc2)n1Cc1ccco1)c1ccccc1C,.,.,-,.,.,.
O=C1C(=O)N(CCN2CCOCC2)C(c2ccccn2)/C1=C(/O)c1ccc(F)cc1 (stereo unspecified),-,-,-,-,-,-
CCOc1ccc(OCc2ccc(C(=O)NN=Cc3ccc[nH]3)cc2)cc1,-,-,-,-,85.9,-
C[C@H](NC(=O)C[C@@H]1C[C@@H]2c3cc(NC(=O)C4CCC4)ccc3O[C@@H]2[C@@H](CO)O1)c1ccccc1,.,.,-,.,.,.
CCOC(=O)[C@H]1[C@H]2COc3ccc(OC)cc3[C@@H]2N2C(=O)CN(C)C(=O)[C@@]12C,-,47,-,-,-,-
O=C(Nc1ccc(N2CCOCC2)cc1)c1ccncc1,-,-,-,-,-,-
CCN1C(=O)[C@@H]2[C@@H](c3ccc(-c4ccc(OC)cc4)cc3)N3CCC[C@@]3(C(=O)OC)[C@@H]2C1=O,-,-,-,-,-,-
Cn1c2ccccc2c2ccc3c(c21)C(=O)C=CC3=O,94,-,-,-,-,-
CC(C)C[C@H](NC(=O)C1CC1)C(=O)N1CCC[C@H]1C(=O)NCc1ccccc1,.,.,-,.,.,.
CCc1ccc(CNCc2ccc(OCC(O)CN(C)Cc3ccccc3)cc2)nc1 (stereo unspecified),86,-,-,-,-,-
COc1ccc2ccccc2c1C=NNC(=O)c1cc(-c2ccc(C)c(C)c2)n[nH]1,.,.,-,.,.,.
